Source: PubChem
ANO1 block: TMEM16A chloride channel inhibitors, primary screen, cell-based, HTS; actives 1.2% (n = 310,000); AID 588511, 2011; HEK293 TMEM16A/YFP iodide influx fluorescence, ionomycin; Anoctamin-1 (Mus musculus), Q8BHY3; normalized B-score (activity score, 25-100; higher = stronger inhibition) at 10 µM;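 active means ratio plate-corrected score three or more library SD toward inhibition, starting fluorescence score within five deviations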;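 further: score derived from kinetic fluorescence span divided by baseline fluorescence per well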
Target sequence (Q8BHY3 whole entry, looked up): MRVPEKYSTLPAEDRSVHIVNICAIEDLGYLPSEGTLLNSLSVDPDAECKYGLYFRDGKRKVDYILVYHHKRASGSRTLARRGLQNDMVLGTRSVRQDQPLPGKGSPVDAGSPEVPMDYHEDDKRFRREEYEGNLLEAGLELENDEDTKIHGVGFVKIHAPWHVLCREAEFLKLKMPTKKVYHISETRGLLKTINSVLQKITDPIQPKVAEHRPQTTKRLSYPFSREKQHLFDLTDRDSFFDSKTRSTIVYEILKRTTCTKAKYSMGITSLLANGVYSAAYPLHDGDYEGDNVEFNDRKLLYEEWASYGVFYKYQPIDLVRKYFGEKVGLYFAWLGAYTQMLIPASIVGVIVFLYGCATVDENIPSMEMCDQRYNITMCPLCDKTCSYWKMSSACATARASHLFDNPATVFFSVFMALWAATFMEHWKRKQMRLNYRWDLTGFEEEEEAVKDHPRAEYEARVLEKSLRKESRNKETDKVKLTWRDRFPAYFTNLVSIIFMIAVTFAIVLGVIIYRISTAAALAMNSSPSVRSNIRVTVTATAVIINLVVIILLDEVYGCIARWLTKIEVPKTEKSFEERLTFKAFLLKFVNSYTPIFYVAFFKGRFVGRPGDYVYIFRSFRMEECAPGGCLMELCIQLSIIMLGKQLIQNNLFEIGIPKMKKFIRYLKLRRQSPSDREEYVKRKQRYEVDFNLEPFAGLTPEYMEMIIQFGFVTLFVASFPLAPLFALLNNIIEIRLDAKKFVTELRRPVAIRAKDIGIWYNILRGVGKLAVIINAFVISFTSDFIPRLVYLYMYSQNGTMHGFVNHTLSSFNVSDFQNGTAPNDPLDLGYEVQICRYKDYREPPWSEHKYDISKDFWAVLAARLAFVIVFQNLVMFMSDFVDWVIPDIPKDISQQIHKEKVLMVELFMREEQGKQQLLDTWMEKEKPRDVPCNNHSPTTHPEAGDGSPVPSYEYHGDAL
CRFR2-BP antag: antagonists of CRF-BP/CRF-R2 complex, primary screen, cell-based, HEK293, calcium dye fluorescence, uHTS | inhibition, % at 11.8 µM | CRF-induced calcium fluorescence | actives 0.59% (n = 350,000);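 active means inhibition of the ligand-induced calcium signal above about 50% at the single tested concentration, limit read from the data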
NR3A LBD binder: binders of NR3A ligand-binding domain, primary screen, biophysical, differential scanning fluorimetry, uHTS; actives 2.5% (n = 340,000); Tm shift relative to glycine control, % at 25 µM; NR3A LBD differential scanning fluorimetry, Tm shift; 0% = protein alone, 100% = glycine-bound protein; Glutamate receptor ionotropic, NMDA 3A (GRIN3A) ligand-binding domain;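 active means melting temperature shift of at least 10% of the positive control shift, at one fixed dose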
CRFBP-R2 agonist: agonists of CRF-BP/CRF-R2 complex, primary screen, cell-based, HEK293, calcium dye fluorescence, uHTS | CRF-binding protein / CRF receptor 2 complex (human) | calcium dye fluorescence (FLIPR); percent of saturating CRF peptide response | activation, % at 13.2 µM | actives 0.46% (n = 350,000) | AID 588473, 2011;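 active means activation of at least 50%, plus an integration ratio under a set limit after plate pattern correction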
MPTP inh: mitochondrial permeability transition pore inhibitors, primary screen, biochemical, isolated mouse mitochondria, absorbance | Ca2+ swelling absorbance, 30 min | actives 1.4% (n = 360,000) | inhibition, % at 10 µM;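 active means inhibition of 50% or more, scaled per plate between neutral and stimulator controls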
TMEM16A act: TMEM16A chloride channel activators or potentiators, primary screen, cell-based, HTS; Anoctamin-1 (Mus musculus), Q8BHY3; HEK293 TMEM16A/YFP-H148Q/I152L, iodide quench fluorescence; active compounds read low; B-score at 10 µM; actives 0.3% (n = 340,000); AID 623877, 2012;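 active means fluorescence-ratio B-score plate-corrected deviation score at least 3 library SD below zero, with starting fluorescence score within 5 deviations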;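 further: channel opened by trigger with iodide after compound preincubation; score built on the fluorescence ratio of max minus min over baseline; more negative score means more quench and so TMEM16A activation or potentiation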
Of the large screens only hits and unclear results are named; the others gave an inactive call. Hits are enriched below; roughly 5.1% of the tested compounds scored in any of these assays.

CC(C)(C)n1ncc2c(=O)n(CC(=O)NCc3ccccc3Cl)cnc21	TMEM16A act -21.6
COc1cccc2c1C1COC3C4CC(C(=O)O)C(C(C2)N13)N4C (stereo not drawn)	NR3A LBD binder 14.0 (no result: ANO1 block)
O=C(OCCN1C(=O)c2ccccc2C1=O)c1cc(S(=O)(=O)N2CCOCC2)ccc1F	none
Cc1cccc(-c2cnn(-c3ccccc3)c2N)c1	none
COc1ccc(C(=O)NNC(=O)c2cccc(S(=O)(=O)N3CCOCC3)c2)cc1	none (no result: ANO1 block)
Cc1nn(Cc2ccccc2)c(C)c1/C=N/NC(=O)CNc1cccc(C(F)(F)F)c1	NR3A LBD binder 13.1
CCOC(=O)c1sc2nc(C)nc(NCc3ccc(Cl)cc3)c2c1C	none
CCC(=O)c1c[nH]c(C(=O)NCCCn2ccnc2)c1	NR3A LBD binder 12.2
O=C(COC(=O)Cc1c(F)cccc1Cl)NC(=O)Nc1ccccc1F	none (no result: ANO1 block)
Cc1cccc(NC(=O)COC(=O)CSc2ccccc2)c1C	none (no result: ANO1 block)
O=C(Nc1ccc2oc(=O)ccc2c1)c1ccc(-c2cccc(Cl)c2)o1	NR3A LBD binder 29
CCOc1cc(C(=S)N2CCOCC2)ccc1OC(=O)c1cccc(C)c1	none
O=C(NCC1CCCO1)NC1(C(F)(F)F)Oc2ccccc2O1 (stereo not drawn)	none
CC(=O)N1CCN(C(=O)c2ccc(S(=O)(=O)Nc3cccc(C(F)(F)F)c3)cc2)CC1	none (no result: NR3A LBD binder)
CCOC(=O)c1c(C)n(-c2ccc(C)cc2)c2c(C(C(C)=O)C(=O)O)c(Br)c(O)c(O)c12 (stereo not drawn)	NR3A LBD binder 20
CNc1ccc(S(=O)(=O)NCC(=O)OC(C)C(=O)N(C)Cc2ccccc2)cc1[N+](=O)[O-] (stereo not drawn)	none (no result: ANO1 block)
CC1CCC2=NN(C(=O)c3ccco3)C(O)(C(F)(F)F)C2C1 (stereo not drawn)	CRFR2-BP antag 67
CCOc1ccc(C(=O)NCCCCNC(=O)c2ccc(OCC)cc2)cc1	NR3A LBD binder 15
COC(=O)CNC(=O)COC(=O)C(Cc1ccccc1)NC(=O)c1ccco1 (stereo not drawn)	CRFBP-R2 agonist 55.4
C/C(=N\Nc1ccc(Cl)c(C(=O)O)c1)c1ccc[nH]1	none
Cc1ccc(C(=O)/C=C/c2cn(CN3CCN(C)CC3)c3ccccc23)cc1	NR3A LBD binder 38
Cc1cn([C@H]2C[C@H](O)[C@@H](CCC(=O)NCC3CCCO3)O2)c(=O)[nH]c1=O (stereo partly drawn)	none (no result: ANO1 block, CRFR2-BP antag, NR3A LBD binder, CRFBP-R2 agonist, TMEM16A act)
COc1cc2oc3ccccc3c2cc1N(CC(=O)N1CCCCC1)S(=O)(=O)c1ccc(C)cc1	CRFBP-R2 agonist 89, TMEM16A act -29
COc1ccc(CCC(=O)OCC(=O)c2c(N)n(CC(C)C)c(=O)n(C)c2=O)cc1	TMEM16A act -5.43
Cn1c(=Nc2ccc(N3CCOCC3)cc2)ccc2ccccc21	none
O=C(OCc1ccccc1)N1CCc2ccccc21	none
O=C(/C=C\c1ccccc1)Nc1ccc(NC(=O)c2ccco2)cc1	NR3A LBD binder 25
C=CCc1ccccc1OCC(=O)OCCNC(=O)c1cccnc1	NR3A LBD binder 20
CC(C)Nc1ncnc2c1ncn2[C@H]1CN(Cc2ccc(Cl)cc2)C[C@@H](CO)O1	none (no result: ANO1 block, CRFR2-BP antag, NR3A LBD binder, CRFBP-R2 agonist, TMEM16A act)
COC(=O)c1ccc(NC(=O)Nc2ccccc2C)cc1	none
O=C(/C=C\c1ccco1)Nc1nc(-c2ccc3ccccc3c2)cs1	NR3A LBD binder 24.6
COc1ccc(C(=O)O)cc1S(=O)(=O)NCCc1ccccn1	none
O=C(NCc1ccc(F)cc1)c1ccc(S(=O)(=O)Nc2cccc(C(F)(F)F)c2)cc1	NR3A LBD binder 29
Cc1cccc(NS(=O)(=O)c2ccc(C)c(C(=O)NC3CCN(Cc4ccccc4)CC3)c2)c1	none (no result: ANO1 block)
CCOC(=O)/C(C#N)=C1/C=CN(C)C(C)=N1	none
CCC1(c2ccccc2)ON(c2c(Br)cccc2Br)C1=O (stereo not drawn)	none (no result: ANO1 block)
COC(=O)c1cc2c(C)c(C)c3ccccn3c-2c1C(=O)OC	none
CCn1c(SCC(=O)N2CCC(C)CC2)nc2c([nH]c3ccccc32)c1=O	none (no result: ANO1 block, NR3A LBD binder, TMEM16A act)
NC(=O)C1C2CCC(C2)C1C(N)=O (stereo not drawn)	none (no result: ANO1 block)
O=S1(=O)CCC(NC(=S)NCCNC(=S)NC2CCS(=O)(=O)C2)C1 (stereo not drawn)	NR3A LBD binder 20.5
